Activation data for 25 compounds are collected here from PubChem BioAssay AID729 (The Scripps Research Institute Molecular Screening Center, 2007).

The structures appear in SMILES notation. Out of some 97,000 compounds screened, about 450 (0.46%) were called active. No stated cut-off is given here; in the data, active means activation above about 16%; inactive means the rest. This excerpt belongs to a sample that is enriched for actives.

For the assay, the target named is Sphingosine 1-phosphate receptor 2 (Homo sapiens) (UniProt O95136). Briefly: S1P2 receptor agonists, primary screen, cell-based (AID 729).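 Further: 0% = vehicle low control and 100% = maximal reference agonist.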 Particulars: S1P2-expressing cell line, agonist reporter read-out; at 4.5 µM; stronger effect = higher value.
Chain of Sphingosine 1-phosphate receptor 2 (Homo sapiens) (O95136 whole entry, looked up): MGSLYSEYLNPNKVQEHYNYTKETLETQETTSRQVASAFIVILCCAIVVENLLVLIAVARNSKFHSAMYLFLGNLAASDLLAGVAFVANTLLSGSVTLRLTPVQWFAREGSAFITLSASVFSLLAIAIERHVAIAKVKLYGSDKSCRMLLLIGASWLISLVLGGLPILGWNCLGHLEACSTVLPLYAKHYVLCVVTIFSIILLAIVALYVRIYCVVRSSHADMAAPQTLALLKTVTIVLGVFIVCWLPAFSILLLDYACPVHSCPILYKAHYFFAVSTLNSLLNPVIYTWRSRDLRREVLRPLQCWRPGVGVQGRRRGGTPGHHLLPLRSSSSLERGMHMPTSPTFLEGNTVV
As for `COc1ccc(N(CC(=O)N/N=C/c2cccs2)S(=O)(=O)c2ccc(OC)c(OC)c2)cc1`, the activation was -7.16% (inactive).
For `O=C(NC(C(=O)NCCN1CCOCC1)C12CC3CC(CC(C3)C1)C2)C1CCCCC1` (stereo not given) the value was -4.77% (inactive).
For `CCCCNC(=O)CCNC(=O)c1ccc(C(C)(C)C)cc1` the value was -3.72% (inactive).
For the compound `CN(C)S(=O)(=O)c1ccc(N2CCCC2)c(C(=O)NCc2ccccc2)c1`, the activation is -3.61% (inactive).
With `O=C(CN1CCN(S(=O)(=O)c2ccc3ccccc3c2)CC1)NC(=O)NC1CCCCC1`, the activation was -7.63% (inactive).
The same measure for `COc1ccccc1C(c1nnnn1C(C)(C)C)N1CCN(Cc2ccccc2)CC1` (stereo not given): -7.69% (inactive); for `CSc1nc2ccccc2cc1/C=C(\C#N)c1ccc(Cl)cc1Cl`: 19.8% (active); for `O=C1CCCc2c1nc(-c1cccc(Cl)c1)n2O`: -8.02% (inactive).
The same measure for `CC1(C)CC(=O)C(C=NCCC2=CCCCC2)=C(O)C1`: -6.14% (inactive).
Consider `COc1ccc(NC(=O)C(NC(C)=O)C(=O)NCc2ccccc2Cl)cc1` (stereo not given), for which the activation was -7.51% (inactive).
As to `O=C(O)[C@@H]1CCCN1c1ncnc2sc3c(c12)CCC3`, the activation was -0.47% (inactive).
Turning to `OCCNc1nc2ccccc2n1-c1ncnc2sc3c(c12)CCC3`, the activation is 17.8% (active).
For `COc1ccc(C(=O)Nc2ccc(F)cc2F)cc1` the value was -5.08% (inactive).
The same measure for `O=C(Nc1ccc(Br)c2cccnc12)c1ccc(Cn2cc([N+](=O)[O-])cn2)o1`: -1.75% (inactive); for `O=C(NCc1ccco1)C1CCCN(S(=O)(=O)c2ccccc2)C1` (stereo not given): -2.97% (inactive).
For `O=C(Cn1cnc2ccccc2c1=O)NCC1COc2ccccc2O1` (stereo not given) the value was -3.16% (inactive); for `CCCc1nc2sc3c(c2c(=O)n1NC(=O)CCCl)CCCC3`, -7.02% (inactive); for `Cc1ccc(C(=O)N2CCCC2)c(F)c1F`, -3.27% (inactive).
For the compound `Cc1nc2ccccc2cc1O`, the activation was -0.52% (inactive).
Consider `FC(F)(F)c1cccc(-c2cc3ccccc3nc2N2CCCC2)c1`, for which the activation was -10.1% (inactive).
For the compound `NC1=NC(=O)C2(COC(c3ccccc3Cl)OC2)S1` (stereo not given), the activation is -5.49% (inactive).
For `COc1ccc(-c2cc(C(=O)n3cnc4ccccc43)c3ccccc3n2)cc1` the value was -1.61% (inactive); for `Cc1ccc(N2CCN(C3=NC(=O)/C(=C\c4cccs4)S3)CC2)cc1`, -8.97% (inactive); for `CONC(=O)c1cc(OCC(F)(F)F)ccc1OCC(F)(F)F`, -3.47% (inactive).
For `COC(=O)C1=C(C)N(C)C(C)=C(C(=O)OC)C1c1cccc(Br)c1` the value was -1.98% (inactive).
